# Test results reported in ChEMBL document CHEMBL3988442, “University of Dundee, Small-Polar-MMV Screening Library” (2021).
# The campaign covered roughly 69,000 compounds. About 1,000 (1.4%) showed an effect of 50% or more. What follows is part of a selection rich in strong results, with near analogues and random picks from the rest.
# Tested on: Leishmania donovani
# Test: Leishmania intramacrophage assay
# Format: functional, organism-based
# Set-up: scale not given: in the data most compounds retested in dose-response had high values
smiles,measurement,setting,value
COc1cccn(C(C)C(=O)NC2CCCC2)c1=O (stereo unspecified),Percent Effect,"30.3 µM, […]",28.93%
COc1cccc(CN2CCCC2c2cccc(F)c2)c1OC (stereo unspecified),Percent Effect,"30.3 µM, […]",48.24%
COc1cc(CN2CCCC2c2cccc(F)c2)cc(OC)c1OC (stereo unspecified),Percent Effect,"30.3 µM, […]",4.07%
COc1ccc(CN2CCCC2c2cccc(F)c2)c(OC)c1OC (stereo unspecified),Percent Effect,"30.3 µM, […]",53.41%
Clc1cccc(N2CCC(NCc3ncc[nH]3)C2)c1 (stereo unspecified),Percent Effect,"30.3 µM, […]",26.13%
Cc1nc[nH]c1CNC1CC(=O)N(CCc2cccc(Cl)c2)C1 (stereo unspecified),Percent Effect,"30.3 µM, […]",-19.6%
O=C1CC(NCc2ncc[nH]2)CN1CCc1cccc(Cl)c1 (stereo unspecified),Percent Effect,"30.3 µM, […]",87.49%
COc1ccc(CCN2CC(NCc3ncc[nH]3)CC2=O)cc1 (stereo unspecified),Percent Effect,"30.3 µM, […]",17.72%
Clc1cc(Cl)cc(CN2CCC(NCc3cc[nH]n3)CC2)c1,Percent Effect,"30.3 µM, […]",71.72%
Brc1ccc(CN2CCC(NCc3ncc[nH]3)CC2)cc1,Percent Effect,"30.3 µM, […]",85.49%
Cc1cccc(OC2CCN(Cc3ncc[nH]3)CC2)c1,Percent Effect,"30.3 µM, […]",-10.49%
O=C1CC(NCc2ccncc2)CN1CCc1cccc(Cl)c1 (stereo unspecified),Percent Effect,"30.3 µM, […]",37.94%
Clc1cc(Cl)cc(CN2CCC(NCc3ncc[nH]3)CC2)c1,Percent Effect,"30.3 µM, […]",84.31%
CN1CCN(Cc2cccc(NCc3ncc[nH]3)c2)CC1,Percent Effect,"30.3 µM, […]",3.083%
Clc1cccc(N2CCC(NCc3cc[nH]n3)C2)c1 (stereo unspecified),Percent Effect,"30.3 µM, […]",14.09%
COc1cc(OC)cc(N2CCC(NCc3cc[nH]n3)C2)c1 (stereo unspecified),Percent Effect,"30.3 µM, […]",11.55%
O=c1cnc2ccccc2n1CCCn1cccn1,Percent Effect,"30.3 µM, […]",-23.4%
Cc1cc(O)c(OCC(=O)/N=c2\[nH]cc(C)s2)cn1,Percent Effect,"30 µM, 30.03 µM",13.79%
CC(=O)Nc1nc(C(=O)N2CCCC2c2noc(C3CC3)n2)cs1 (stereo unspecified),Percent Effect,"30.3 µM, […]",0.7706%
CN1CC(c2ccccc2)CC12CCN(C(=O)c1cccnc1)CC2 (stereo unspecified),Percent Effect,"30.3 µM, […]",13.25%
CC(C)n1ccnc1C1CCN(C(=O)C2COc3ccccc3O2)CC1 (stereo unspecified),Percent Effect,"30 µM, 30.03 µM",-2.599%
Cc1cc(C)nc(NCCC(=O)Nc2ccc(Cn3cncn3)cc2)n1,Percent Effect,"30.3 µM, […]",18.2%
COc1cc(N2CC[C@@H]3O[C@@H](c4ccncn4)C[C@H]3C2)ncn1,Percent Effect,"30.3 µM, […]",101.1%
Cc1ccc(N2CC[C@@H]3O[C@@H](c4ccncn4)C[C@H]3C2)nn1,Percent Effect,"30.3 µM, […]",12.48%
COc1cc(N2CC[C@@H]3O[C@@H](c4ccnc(C)n4)C[C@H]3C2)ncn1,Percent Effect,"30.3 µM, […]",16.01%
CC(=O)Nc1ncc(S(=O)(=O)Nc2ccccc2)s1,Percent Effect,"30.3 µM, […]",-54.24%
CCc1nnc(CNC2CCCN(Cc3noc(C4CC4)n3)C2)o1 (stereo unspecified),Percent Effect,30 µM,-1.291%
O=c1[nH]cnc2c1CCN(S(=O)(=O)c1ccc(OC(F)(F)F)cc1)C2,Percent Effect,"30.3 µM, […]",24.26%
CCOCCOc1ccc(S(=O)(=O)N2CCc3c(nc[nH]c3=O)C2)cc1,Percent Effect,"30.3 µM, […]",59.04%
O=c1[nH]cnc2c1CCN(S(=O)(=O)c1ccc(Cl)cc1)C2,Percent Effect,"30.3 µM, […]",10.57%
CC(=O)c1cn(CCC(=O)NCCC(=O)O)c2ccccc12,Percent Effect,"30 µM, 30.03 µM",18%
CN(C)c1cccc(C(=O)N2CCn3c(nnc3-c3ccccc3)C2)c1,Percent Effect,"30.3 µM, […]",3.878%
O=C1Nc2ccccc2CN(C/C=C/c2ccccc2)C12CCNC2 (stereo unspecified),Percent Effect,"30.3 µM, […]",95.58%
O=C1Nc2ccccc2CN(CC2CCCC2)C12CCNC2 (stereo unspecified),Percent Effect,"30.3 µM, […]",67.89%
O=C1Nc2ccccc2CC12CCCN2Cc1ccc(F)cc1 (stereo unspecified),Percent Effect,"30.3 µM, […]",-31.7%
O=C1Nc2ccccc2CN(CC2CC2)C12CCNC2 (stereo unspecified),Percent Effect,"30.3 µM, […]",19.67%
O=C1Nc2ccccc2CNC12CCN(CC1CCCC1)CC2,Percent Effect,"30.3 µM, […]",-1.284%
CCCN1Cc2ccccc2NC(=O)C12CCNC2 (stereo unspecified),Percent Effect,"30.3 µM, […]",13.56%
CC(C)NC(=O)Nc1ccc(-c2nc(C(C)C)no2)cc1,Percent Effect,"30.3 µM, […]",-3.03%
Cc1cc(=O)c(C(=O)N2CCCCC2c2ccc(F)cc2)c[nH]1 (stereo unspecified),Percent Effect,"30.3 µM, […]",7.21%
Cc1nc2[nH]cc(C(=O)N3CCCCC3c3ccc(F)cc3)c(=O)n2n1 (stereo unspecified),Percent Effect,"30.3 µM, […]",-11.65%
Cc1cc2[nH]cc(C(=O)N3CCCCC3c3ccc(F)cc3)c(=O)n2n1 (stereo unspecified),Percent Effect,"30.3 µM, […]",54.57%
COc1c(CNCCNC(=O)c2ccco2)c(C)nn1C,Percent Effect,"30 µM, 30.03 µM",1.036%
CCn1nc(C)c2ccn(CC(=O)NCCCOC)c(=O)c21,Percent Effect,"30.3 µM, […]",6.815%
Cc1cc(C(=O)N2CCCC(c3nccn3Cc3cscn3)C2)on1 (stereo unspecified),Percent Effect,"30.3 µM, […]",7.716%
Cc1nc2ccccn2c1CN1C[C@@H](CN(C)CCO)[C@@H](CO)C1,Percent Effect,"30.3 µM, […]",17.46%
Cc1ccccc1OC1CN(Cc2c(C)nc3ccccn23)C1,Percent Effect,"30.3 µM, […]",56.4%
Cc1nc(CN2C[C@@H](CN3CCOCC3)[C@@H](CO)C2)c2ccccn12,Percent Effect,"30.3 µM, […]",-8.953%
COc1ccccc1OC1CN(C(=O)Cc2c(C)nc3ccccn23)C1,Percent Effect,"30.3 µM, […]",42.17%
Cc1nc2ccccn2c1CN1C[C@@H](CN(C)C)[C@@H](CO)C1,Percent Effect,"30.3 µM, […]",28.56%
Cc1nc2ccccn2c1CN1C[C@@H](CN2CCOCC2)[C@@H](CO)C1,Percent Effect,"30.3 µM, […]",60.75%
